From PubChem BioAssay
M1 ag = M1 muscarinic receptor agonists, primary screen, CHO-M1 cells, Fluo-4 calcium, agonist mode. Fluo-4 calcium fluorescence; stronger effect = higher value. B-score at 10 µM. 64,000 tested, 3% active. AID 626, 2007;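 active means fluorescence rise, raw or as B-score row- and column-corrected plate score, outside the 99.7% band of its plate's samples, either direction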
Cav32 inh = Cav3.2 calcium influx blockers – cell-based, Fluo-4 calcium fluorescence, FDSS, MLSMR library, primary screen. Voltage-dependent T-type calcium channel subunit alpha-1H (Homo sapiens), O95180. Cav3.2-expressing cells; stronger effect = lower value. B-score at 10 µM. 100,000 tested, 4% active. AID 449739, 2010;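 active means single-dose well whose peak fluorescence ratio is a statistical outlier from its plate by either plate-standardised score or position-corrected B-score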
PLAP act = PLAP enzyme activators, biochemical, luminescence, HTS; Alkaline phosphatase, placental type (Homo sapiens), P05187; purified PLAP enzyme, luminescent substrate read-out; stronger effect = higher value; activation fold at 20 µM; 96,000 tested, 1.2% active; in the data active means activation fold above about 2
M1 antag = antagonists of rat M1 muscarinic receptor. CHO-M1 cells, Fluo-4 calcium, ACh EC80 antagonist mode; stronger effect = lower value. B-score at 10 µM. 64,000 tested, 3.4% active;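 active means calcium fluorescence response, raw or row-and-column corrected B-score, differing from the plate sample mean either way at a set confidence level, mostly lower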
Starred values were filed as active, the others as inactive. Only some compounds are listed: those with a hit (about 7.6% of all), similar ones and a draw of the others.

CCc1ccc(NC(=O)CSc2nnc(Cc3cccn3C)n2-c2ccc(F)cc2)cc1 was read as M1 ag 1, Cav32 inh -4.1*, PLAP act 1.5 and M1 antag 1.1.
For CC(C)c1nnc(SCC(=O)N2CCc3ccccc32)n1C the results were Cav32 inh 0.64.
Screening O=C(Nc1c(C(=O)N2CCOCC2)cnn1-c1ccccc1Cl)c1ccco1 returned M1 ag 0.06, Cav32 inh 0.02, PLAP act 1 and M1 antag -0.81.
N#Cc1nc(COc2ccc(Br)cc2)oc1NCCCn1ccnc1 was read as M1 ag -0.43, PLAP act 2.2* and M1 antag 0.11.
CCc1ccc(N(C(=O)c2csnn2)C(C(=O)NCc2ccccc2)c2ccco2)cc1 (centres undefined) was read as Cav32 inh -2.7 and PLAP act 1.1.
Screening CC[C@H](C)/C=C(C)/C=C/C1=CC2=CC(=O)[C@]3(C)OC(=O)[C@@H](C(C)=O)[C@@H]3C2=CO1 returned Cav32 inh -4*.
Screening O=C(Nc1ccccc1N1CCOCC1)C1Cc2ccccc2CN1C(=O)c1ccco1 (centres undefined) returned Cav32 inh -0.22 and PLAP act 1.5.
N#C/C(=N\Nc1cccc(Cl)c1)C(=O)c1ccccc1 was read as Cav32 inh -9.2* and PLAP act 1.2.
For O=C(Cn1cc(C(=O)c2cccs2)c2ccccc21)NCc1ccc2c(c1)OCO2 the results were M1 ag 1.3, Cav32 inh -3, PLAP act 0.7 and M1 antag 0.036.
CC(C(=O)N1c2ccccc2CCc2ccccc21)n1nnc(-c2ccc(N(C)C)cc2)n1 (centres undefined) was read as Cav32 inh -5.5*.
Screening Cc1cc(C2(c3ccc(O)c(C)c3)C(=O)Nc3ccccc32)ccc1O returned PLAP act 1.1.
`COc1ccc2nc(C)[nH]c(=O)c2c1` gave M1 ag 0.86, Cav32 inh 0.51, PLAP act 0.9 and M1 antag 0.093.
`CN=C(Nc1ccc(Cl)cc1)c1ccc(C(F)(F)F)cc1` gave Cav32 inh -1 and PLAP act 1.
Screening CCCCCCCCn1c(=O)c(C(=O)OCC)c(O)c2ccccc21 returned Cav32 inh -7.4* and PLAP act 1.6.
Screening O=C(NCc1ccco1)C(c1ccc(F)cc1)N(CC1CCCO1)C(=O)Cn1nnc2ccccc21 (centres undefined) returned M1 ag 0.44, Cav32 inh -4.9*, PLAP act 1.4 and M1 antag 0.5.
Screening O=S(=O)(c1ccc2c(c1)OCCCO2)N1CCNCC1 returned M1 ag -1.5, Cav32 inh 0.67, PLAP act 0.9 and M1 antag -0.42.
Screening Cc1cccc2cc(CN(Cc3nnnn3Cc3ccco3)C3CCCC3)c3nnnn3c12 returned M1 ag -0.39, PLAP act 1.4 and M1 antag 2.4*.
Screening CCOC(=O)c1ccc(NC(=O)N2CCN(c3ccccn3)CC2)cc1 returned M1 ag 0.82, Cav32 inh 0.23, PLAP act 0.9 and M1 antag 0.0017.
`CC(=O)Nc1ccc(Nc2ncnc3c2cnn3-c2cccc(C)c2)cc1` gave M1 ag -0.64, Cav32 inh -0.32, PLAP act 1 and M1 antag 0.071.
Screening Cc1cc2nc(C3CCN(CC4COc5ccccc5O4)CC3)[nH]c2cc1C (centres undefined) returned M1 ag 0.73, Cav32 inh -6.3* and M1 antag -0.85.
Cc1nnc(SCCC(=O)Nc2nc(-c3ccccc3)ns2)s1 was read as M1 ag -0.2, Cav32 inh -5*, PLAP act 0.4 and M1 antag -0.96.
O=C(NCc1nc2ccccc2[nH]1)c1cccs1 was read as M1 ag -0.29, Cav32 inh 0.44, PLAP act 1 and M1 antag -0.4.
`CC(=O)CC(c1ccc([N+](=O)[O-])cc1)c1c(O)c2ccccc2oc1=O` (centres undefined) gave Cav32 inh -0.24 and PLAP act 1.2.
`COc1ccc2[nH]c(=O)c(CN(Cc3nnnn3Cc3ccccc3)CC3CCCO3)cc2c1` (centres undefined) gave M1 ag -0.47, Cav32 inh -0.4, PLAP act 1.2 and M1 antag 0.72.
For Cc1ccc(S(=O)(=O)Nc2ccc3nc(-c4cccn4C)[nH]c3c2)cc1 the results were M1 ag 0.73, Cav32 inh -5.7*, PLAP act 1.3 and M1 antag -0.15.
Screening Cc1ccc(OCc2nnc(SCC(=O)c3ccccc3)n2-c2ccccc2)cc1 returned Cav32 inh -4.4*.
